High-throughput results deposited in PubChem by National Center for Advancing Translational Sciences (NCATS).
Pf growth 96h: Primary qHTS for delayed death inhibitors of the malarial parasite plastid, 96 hour incubation; P. falciparum luciferase reporter growth, 96 h; Potency, µM (titrated, usually from 28.7 µM), for inactives: at the top dose activity change, negative = inhibition, most hits filed as inhibitors; actives 6.9% (n = 320,000); AID 504834, 2011; also: potency is read from the fitted curve at half-maximal effect; % is scaled to controls: 0 for no effect and ±100 for the full control effect
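Infected RBCs, 2% Hct / 0.05% parasitemia final; luciferase-reporter P. falciparum; cpd 96 h, 37 C, 5% CO2; luciferase detection reagent; luminescence.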
Pf growth 48h: Primary qHTS for delayed death inhibitors of the malarial parasite plastid, 48 hour incubation; P. falciparum luciferase growth in erythrocytes, 48 h; Potency, µM (series often up to 28.7 µM), without a hit: at the highest dose activity change, negative = inhibition, most hits filed as inhibitors; actives 5.9% (n = 310,000); also: potency is read from the fitted curve at half-maximal effect; % is scaled to controls: 0 for no effect and ±100 for the full control effect
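In quantitative HTS format, infected erythrocytes bearing luciferase-reporter parasites were treated for a single generation at 37 C. Luminescence after adding detection reagent served as the growth measure.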
Shiga toxin inh: A qHTS for Small Molecule Inhibitors of Shiga Toxin; inhibition, % at 38.7 µM; AID 2315, 2010; actives 9.2% (n = 290,000); Vero cells, Shiga toxin protein synthesis inhibition reporter; in the data active = inhibition mostly above about 28%, no sharp cut-off; inactive = mostly below about 43%; also: 0% is about no effect
CHX counter: Cycloheximide Counterscreen for Small Molecule Inhibitors of Shiga Toxin. AID 2314, 2010. cell reporter, cycloheximide protein synthesis inhibition counterscreen. max response, %. actives 12% (n = 300,000); in the data active = max response mostly above about 13%, no sharp cut-off; inactive = mostly below about 14%; also: read at 38.3 µM for the half of the compounds with a filed dose; 0% is about no effect
* = called active by the depositor; i = inactive; ? = inconclusive; nt = no result given. Compounds with a hit are over-represented: about 21% of the library has one in this group of screens. Unless noted, calls follow the shape of the dose curve; as a rule, active = well fitted inhibition curve with a large enough effect; inconclusive = small, poorly fitted or top-dose-only effect, or another doubt; inactive = no such curve, though single readings can be large or run the other way.

SMILES	Pf growth 96h	Pf growth 48h	Shiga toxin inh	CHX counter
Cc1cccc(NC(=O)C2Cc3ccccc3O/C2=N\O)c1 (stereo not drawn)	1%	55%	63*	27*
Cc1ccc2nc(C)c(C(=O)N/N=C/c3ccccc3[N+](=O)[O-])cc2c1	27%	43%	9	2
COc1ccc(C(=O)C2CCCN(C(=O)Cn3nc(C)cc3C)C2)cc1F (stereo not drawn)	-17%	-11%	40	5
O=C(N/N=C/c1cccnc1)c1ccc(F)cc1	12%	42%	38	11*
Nc1c(-c2ccccc2)sc2ccc3ccccc3[n+]12	?	7%	22	12*
COc1ccc(NS(=O)(=O)c2cc(NC(=O)CCNC(C)=O)ccc2N2CCCCC2)cc1	?	9.3µM*	nt	nt
Cc1cc(F)ccc1S(=O)(=O)Nc1ccccc1C(=O)Nc1ncn[nH]1	-17%	-20%	-12	-3
CN(C(=O)c1ccnn1C)C1CCCN(Cc2ccccc2F)C1 (stereo not drawn)	?	-9%	13	-3
O=C(N/N=C/c1ccco1)c1cc(-c2ccccc2)nc2ccccc12	?	-6%	23	14
O=C(c1ccccn1)N1CCCC(N2CCN(c3ccccc3)CC2)C1 (stereo not drawn)	?	10%	6	-2
O=C(NCCN1CCCC1)C1CC(=O)N(C2CCCCC2)C1 (stereo not drawn)	13µM*	27%	-13	-2
CC(=O)N[C@@H](CC(=O)O)C(=O)N[C@@H](CCC(=O)O)C(=O)O	4.3µM*	?	nt	nt
COC(=O)[C@]1(Cc2ccccc2)N[C@H](c2ccc(-c3ccc(F)cc3)cc2)[C@@H]2C(=O)N(C)C(=O)[C@@H]21	13µM*	?	nt	nt
O=C(CCc1ccccc1)NNC(=O)Cc1ccccc1	?	8%	16	-4
O=C(Nc1ccccc1F)c1ccc(CSc2ncccn2)cc1	?	332%	86*	30*
CCn1c(-c2cc(C3CC3)nc3ccccc23)n[nH]c1=S	?	?	-2	-3
COc1cc(S(=O)(=O)Nc2ccc3nc(C)sc3c2)ccc1NC(C)=O	?	-27%	nt	nt
COc1ccc(/C(C)=N/NC(=O)c2cc(-c3cccnc3)nc3ccccc23)cc1	8%	13%	-12	-1
CC(=O)c1c(C)[nH]c(C(=O)Nc2cccc(C(F)(F)F)c2)c1C	1.9µM*	4.1µM*	73*	32*
Cc1c(OC(C)C(=O)NCC(O)c2ccccc2)ccc2c3c(c(=O)oc12)CCC3 (stereo not drawn)	10µM*	13µM*	-5	-1
COc1ccc(S(=O)(=O)N2CCN(c3ccccc3OC)CC2)cc1OC	?	-7%	-14	-4
O=C(CNC(=O)N1CC(=O)Nc2ccccc21)Nc1cccc(F)c1	28%	15%	-9	-2
COc1ccccc1NC(=O)CSc1nnc(C2CCCCC2)n1N	28%	11%	8	-4
Nc1nc(NCC2CCCO2)nc(Nc2ccc(F)cc2)c1[N+](=O)[O-] (stereo not drawn)	5.9µM*	?	11	-2
Cc1ccc(NC(=O)C2CCN(c3ncnc4c3nc3n4CCCCC3)CC2)nc1	61%	-12%	21	17
SMILES	Pf growth 96h	Pf growth 48h	Shiga toxin inh	CHX counter
c1ccc(-c2nccc(-c3ccco3)n2)nc1	?	-24%	42*	22
CCCCCCCCCCCCCCCCOP(=O)([O-])OCC[N+](C)(C)C	7.6µM*	?	nt	nt
CCN1CCN(C(=O)c2cc(COc3ccc(F)cc3F)on2)[C@@H](C)C1=O	-2%	0%	10	8
Cn1c(C(=O)N2CCN(Cc3ccc4c(c3)OCO4)CC2)cc2c(=O)n(C)c3ccccc3c21	1.9µM*	nt	-7	-6
Cc1cc(C)c(C#N)c(SCC(=O)NC(C)(C)C)n1	7.4µM*	nt	-14	-9
CC(=O)Nc1ccc(OCC(=O)c2ccc(C)cc2C)cc1	nt	?	20	14
Cc1ccccc1NC(=O)CON=C(N)c1ccccc1	?	-5%	nt	nt
CC1=C(C(=O)OC2CCCCCCC2)C(c2ccc(O)cc2)NC(=O)N1 (stereo not drawn)	-21%	nt	-19	-3
CC(=O)Nc1cccc(C(=O)/C=C/c2ccc(Br)cc2)c1	26%	?	-1	-5
CC(=O)Nc1nc2cc3c(cc2s1)OCCO3	i	275%	29*	44*
